Experimental data reported in PubChem BioAssay (NCI).
The panel holds about 79,000 compounds, 15% with a hit somewhere; the sample as a whole holds those more often. No stated cut-off is given here; in the data, active means growth inhibition above about 70%; inactive means the rest.

What was measured:
[1] = NCI Yeast Anticancer Drug Screen. Data for the mec2-1 strain (AID 157); conditions: S. cerevisiae mec2-1 strain, at 50.0 µM, hits give high values
Summary of the method: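 Each compound was tested on mec2-1 yeast, a strain altered in DNA damage repair or cell cycle control. Growth inhibition is reported relative to vehicle.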

[2] = NCI Yeast Anticancer Drug Screen. Data for the sgs1 mgt1 strain (AID 161);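 further: 0% = growth of cultures given vehicle only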; conditions: S. cerevisiae sgs1 mgt1 strain, at 50.0 µM, hits give high values
Summary of the method: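 Test agents were incubated with a DNA-repair-mutant yeast strain. Growth was then read and compared against vehicle-treated controls.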

[3] = NCI Yeast Anticancer Drug Screen. Data for the cln2 rad14 strain (AID 165);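 further: 0% = growth equal to vehicle treated cultures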; conditions: S. cerevisiae cln2 rad14 strain, at 50.0 µM, hits give high values
Summary of the method: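 Test compounds were added to cln2 rad14 yeast cultures; inhibition of growth was then determined by comparison with vehicle treatment.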

[4] = NCI Yeast Anticancer Drug Screen. Data for the bub3 strain (AID 167); conditions: S. cerevisiae bub3 mutant strain, at 50.0 µM, hits give high values
Summary of the method: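 Readout: yeast growth inhibition, expressed relative to vehicle-only wells. The test organism is a mutant strain from a panel with lesions in DNA repair or checkpoint genes.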

[5] = NCI Yeast Anticancer Drug Screen. Data for the mlh1 rad18 strain (AID 175); conditions: S. cerevisiae mlh1 rad18 strain growth inhibition; at 50.0 µM; hits give high values
Summary of the method: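 Inhibition values reflect reduced growth of mutant yeast versus vehicle-treated controls following compound exposure; the mutations affect DNA damage repair.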

Measured: growth inhibition

C[Si](C)(/C(=C/COCc1ccccc1)CCOC1CCCCO1)c1ccccc1 (centres undefined)
inactive: [1] -6.95% | [2] -17.1% | [3] -10.9% | [4] 0.6% | [5] -27.4%

CCOC(=O)NCS(=O)(=O)N1CCOCC1
inactive: [1] 9.25% | [2] 8% | [3] 19.6% | [4] 3.45% | [5] 9.7%

COC(=O)CCCc1c[nH]c2ccccc12
inactive: [1] -9.8% | [2] -3.9% | [3] -0.95% | [4] 14.2% | [5] -1.05%

CC1CC(c2ccccc2)S(=O)(=O)O1 (centres undefined)
inactive: [1] -4.3% | [2] -3.7% | [3] -12.2% | [4] 35% | [5] -9.95%

COc1ccc(Cl)cc1Cl
inactive: [1] -6.45% | [2] -98% | [3] 14.2% | [4] 14.1% | [5] 26.6%

CCCCCCCCCCCC(=O)OCC
inactive: [1] 22.4% | [2] 8.45% | [3] 25.2% | [4] 9.15% | [5] 8.7%

CC(=O)Nc1ccc2c(c1)Cc1c(F)cc(F)cc1-2
inactive: [1] -9% | [2] 19.6% | [3] 16.1% | [4] 21.9% | [5] 39.8%

COc1ccc(C(c2ccc(N(Cc3ccccc3)Cc3ccccc3)cc2NC(C)=O)c2ccc(N(Cc3ccccc3)Cc3ccccc3)cc2NC(C)=O)cc1OC
inactive: [1] -5.25% | [2] -19.9% | [3] -8.55% | [4] -6.1% | [5] 26.7%

CCOC(=O)C1(C)OC1c1ccc([N+](=O)[O-])cc1 (centres undefined)
inactive: [1] 5.45% | [2] -4.5% | [3] -15.6% | [4] -9.85% | [5] -9.85%

COc1cc(O)c2c(=O)c(O)c(-c3ccc(O)c(O)c3)oc2c1
inactive: [1] -24.1% | [2] 13.7% | [3] 9.05% | [4] -11.8% | [5] -10.6%

COc1c(NC(=O)Nc2ccc(SC)cc2)cccc1[N+](=O)[O-]
inactive: [1] 15.6% | [2] 23.6% | [3] 5.1% | [4] 41.3% | [5] 9.65%

N#Cc1cnsc1
inactive: [1] 2.65% | [2] 4.75% | [3] 3.55% | [4] 12.4% | [5] -26.8%

CC(O)(COS(=O)(=O)c1ccccc1)c1ccccc1 (centres undefined)
inactive: [1] 0.7% | [2] -8.7% | [3] -14% | [4] 26.7% | [5] -8.4%

COc1ccc(-c2nc(SCc3ccc(Cl)cc3)[nH]c(=O)c2CCO)cc1
inactive: [2] -4.45% | [3] 3.15% | [4] -3.45% | [5] 10.4%

CC(=O)NC1CC(C)(C)NC(C)(C)C1
inactive: [1] -30.2% | [2] 3.45% | [3] 10.5% | [4] 0.5% | [5] -9.25%

CCCCCCOC(=O)CCBr
inactive: [1] 2.35% | [2] -3.15% | [3] -4.55% | [4] 4.55% | [5] 1.4%

O=S(=O)(O)SCC1=NCCN1
inactive: [1] -5.1% | [2] -3.55% | [3] -34.9% | [4] 11.2% | [5] 9.85%

CC(O)CN(CC(C)O)S(=O)(=O)c1ccc(N)cc1 (centres undefined)
inactive: [1] -14.2% | [2] -0.45% | [3] -9.3% | [4] 13.8% | [5] -2%

CCOc1ccccc1C=Nc1cc(C(C)C)c(O)cc1C
inactive: [1] -17.2% | [2] 5.6% | [3] -4.6% | [4] 0.85% | [5] -12.3%

CCCCCCCCCC(=O)N/N=C\c1cccc2ccccc12
inactive: [1] 17.9% | [2] 1.2% | [3] -14.1% | [4] 24.6% | [5] 16.9%

CN(Cc1cnc2nc(N)nc(N)c2n1)c1ccc(C(=O)NC(CCC(=O)NC(CCC(=O)O)C(=O)O)C(=O)O)cc1 (centres undefined)
inactive: [1] 20.6% | [2] 32.8% | [3] 13.5% | [4] 33.5% | [5] 36.2%

CCOC(=O)N1CN(C(=O)OCC)CN(C(=O)OCC)C1
inactive: [1] 19.5% | [2] 9.45% | [3] -7.6% | [4] 29.4% | [5] -5.45%

O=C(O)C1CCCN1Cc1ccc2c(c1)OCO2 (centres undefined)
inactive: [1] -19.6% | [2] -34% | [3] -3.5% | [4] -40.8% | [5] -36.8%

c1ccc(C(Sc2ncnc3nc[nH]c23)c2ccccc2)cc1
inactive: [1] 13.2% | [2] -3.85% | [3] -22.5% | [4] 18.1% | [5] 0.1%

N#CCc1ccccc1-c1ccccc1
inactive: [1] -8.2% | [2] 11.4% | [3] -45.5% | [4] 5.6% | [5] -9.75%

CC(C)c1ccc(C(=O)OCC2CCCO2)cc1 (centres undefined)
inactive: [1] 13.1% | [2] 6.5% | [3] -13.7% | [4] -5.3% | [5] 3.65%

NNC(=O)/C(=C/c1cccc([N+](=O)[O-])c1)NC(=O)c1ccccc1
inactive: [1] -25.4% | [2] -15.9% | [3] 7.5% | [4] -16.4% | [5] -24.1%

c1ccc2scnc2c1
inactive: [1] 7.25% | [2] 13.7% | [3] -24.5% | [4] 29.2% | [5] 37.2%

COC(=O)c1ccc2c(c1)nnn2C(C)=O
inactive: [1] -12.7% | [2] -7.25% | [3] -21.9% | [4] 1.7% | [5] 4.65%

N#C/C(=C\c1ccc(F)cc1)C(=O)O
inactive: [1] 0.8% | [2] -7.9% | [3] 4.2% | [4] 8.5% | [5] 18.4%

COc1cccc(CCNC(=O)Cc2ccccc2CCO)c1
inactive: [1] -7.8% | [2] -46.8% | [3] 9.35% | [4] -37.9% | [5] -53.8%

C=CCSc1ccc(Cl)cc1[N+](=O)[O-]
inactive: [1] -3.4% | [2] 6.05% | [3] -8.45% | [4] 4% | [5] 0.3%

CCCCCCCCCCCCCCCC(=O)O[C@@H]1[C@@H](C)[C@@]2(O)[C@@H](C=C(CO)C[C@]3(O)C(=O)C(C)=C[C@@H]23)[C@H]2[C@]1(OC(C)=O)[C@]2(C)CO
inactive: [1] 2.75% | [2] 20.1% | [3] 30.9% | [4] 21.1% | [5] -71.2%

Cc1[nH]c(=S)[nH]c(=O)c1CCC(C)C
inactive: [1] 14.8% | [2] 14.1% | [3] 52.1% | [4] 37.8% | [5] 6.5%

COc1cc2c(cc1O)C(=O)CCC(C(=O)O)=C2
inactive: [1] -12.8% | [2] 3.65% | [3] -14.8% | [4] 2% | [5] 14.6%

COC(=O)n1oc2c(Br)cc(Br)cc2c1=O
inactive: [1] -10.4% | [2] 1.45% | [3] -6.85% | [4] -0.2% | [5] 0.8%

OC1C(O)C2OC(c3ccccc3)OC2C2OC(c3ccccc3)OC12 (centres undefined)
inactive: [1] -4.85% | [2] 0.95% | [3] 0.1% | [4] -15.4% | [5] -2.35%

Cc1cc(CO)c(O)c(CN(CC(=O)O)CC(=O)O)c1
inactive: [1] -14.9% | [2] 5.9% | [3] -1.4% | [4] 21.6% | [5] -0.7%

COc1ccc(Cl)cc1NC(=O)c1ccc(C(=O)Nc2cc(Cl)ccc2OC)cc1
inactive: [1] 7.3% | [2] -10.2% | [3] -22.9% | [4] 0.7% | [5] 9.5%

CCCCS(=O)(=O)CCCCCCl
inactive: [1] -2.95% | [2] -6.25% | [3] -13.5% | [4] -6.45% | [5] 9.55%
